Compound activity deposited in PubChem BioAssay by several laboratories.
SENP8 block-1 = SENP8 (human) protease inhibition; Q96LD8; hit rate 0.64% among 360,000; recombinant SENP8, Nedd8 substrate fluorescence; inhibition, % at 20 µM; in the data active = inhibition mostly above about 40%, no sharp cut-off; inactive = mostly below about 27%
SENP6 block = blocks the human protease SENP6. Q9GZR1. Recombinant SENP6 catalytic domain, aminoluciferin luminescence. inhibition, % at 10 µM. hit rate 1.8% among 330,000. AID 2599;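 active = inhibition above about 50% at the single tested dose, limit read from the data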;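 also: plate controls were DMSO wells with enzyme for no effect and DMSO wells lacking enzyme for full effect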
SENP8 block-2 = inhibitors of human SENP8 protease; purified SENP8, Z-RLRGG-aminoluciferin cleavage, luminescence; AID 2540; hit rate 1.2% among 330,000; Q96LD8; inhibition, % at 10 µM; in the data active = inhibition above about 50%
SENP7 block = blocks the human protease SENP7; hit rate 1.5% among 330,000; recombinant SENP7, Z-RLRGG-aminoluciferin luminescence, 40 min; inhibition, % at 5 µM; Q9BQF6;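 active = inhibition above about 50% at the single test dose, limit read from the data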;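 also: plate controls were DMSO with enzyme for no effect and no enzyme buffer wells for full effect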
LGR2 antag = inhibitors of bursicon-induced Drosophila LGR2 receptor cAMP signaling. hit rate 0.35% among 380,000. HEK293 LGR2, CRE-luciferase, bursicon-stimulated, 4 h. inhibition, % at 9.99 µM;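 active = drop in luminescence signal, shown as inhibition above about 50% in the replicate tests, limit read from the data, passing the limit was not always enough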;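 also: agonist challenge used bursicon conditioned medium at about half maximal strength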
HSP90 refold inh = inhibitors of HSP90 luciferase refolding in rabbit reticulocyte lysate | hit rate 0.91% among 290,000 | AID 1789 | inhibition, % at 5.6 µM | luciferase refolding luminescence, 3 h;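 active = inhibition above the screen-wide mean plus 3 SD, computed separately per campaign, cut at about 16% in these data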;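 also: 0% = DMSO wells and 100% = 60 µM geldanamycin wells; inhibitors lower the luminescence because luciferase stays unfolded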
HSP90 confirm = HSP90 inhibition, confirmation assay; hit rate 64% among 2,300; shares compounds with HSP90 refold inh; inhibition, % at 5.9 µM; rabbit reticulocyte lysate, luciferase refolding luminescence, 3 h; AID 1846; in the data active = inhibition above about 18%;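 also: 0% = vehicle wells and 100% = reference inhibitor wells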
luciferase ctr = counter-screen for HSP90 inhibitors: inhibitors of firefly luciferase; inhibition, % at 5.9 µM; hit rate 48% among 2,300; shares compounds with HSP90 refold inh; purified native firefly luciferase, luminescence;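 active = inhibition above the mean inhibition of all tested sample wells plus 3 SD, cut at about 10% in these data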;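 also: 0% = DMSO with luciferase and 100% = wells lacking luciferase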
Target sequence (P08659 whole entry, looked up): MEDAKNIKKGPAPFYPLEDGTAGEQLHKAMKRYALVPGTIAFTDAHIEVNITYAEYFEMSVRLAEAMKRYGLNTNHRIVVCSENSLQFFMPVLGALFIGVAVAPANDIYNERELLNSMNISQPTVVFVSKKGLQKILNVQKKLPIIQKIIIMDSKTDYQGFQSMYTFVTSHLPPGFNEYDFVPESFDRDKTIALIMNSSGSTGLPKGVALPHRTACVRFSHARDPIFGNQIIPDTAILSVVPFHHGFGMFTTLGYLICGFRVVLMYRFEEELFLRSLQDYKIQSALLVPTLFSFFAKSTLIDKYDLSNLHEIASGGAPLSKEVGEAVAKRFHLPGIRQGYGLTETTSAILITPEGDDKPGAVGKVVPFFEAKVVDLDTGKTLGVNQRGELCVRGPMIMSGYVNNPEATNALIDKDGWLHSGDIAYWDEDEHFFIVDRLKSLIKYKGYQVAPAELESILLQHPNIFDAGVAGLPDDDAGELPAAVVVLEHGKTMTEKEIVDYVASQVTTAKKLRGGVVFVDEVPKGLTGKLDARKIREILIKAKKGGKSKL
SENP8 conf = confirmation of human SENP8 protease inhibitors; shares compounds with SENP7 block; Recombinant SENP8, Z-RLRGG-aminoluciferin luminescence, 60 min; inhibition, % at 12.5 µM; hit rate 40% among 6,200; AID 488912;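 active = mean inhibition across replicates above about 50%, limit read from the data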
SENP6 confirm = confirmation of human SENP6 protease inhibitors | shares compounds with SENP7 block | recombinant SENP6, Z-RLRGG-aminoluciferin luminescence | inhibition, % at 12.5 µM | hit rate 58% among 6,200 | AID 488915
SENP7 confirm = confirmation of human SENP7 protease inhibitors; hit rate 69% among 6,200; recombinant SENP7, Z-RLRGG-aminoluciferin luminescence, 40 min; inhibition, % at 12.5 µM; AID 488917; shares compounds with SENP7 block
Casp3 SENP sel = caspase-3 inhibition (SENP selectivity assay); shares compounds with SENP7 block; purified caspase-3, Z-DEVD-aminoluciferin luminescence, 60 min; inhibition, % at 12.5 µM; hit rate 60% among 6,200; AID 488918;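 active = mean inhibition above about 50%, limit read from the data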;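 also: plate controls were enzyme with DMSO for no effect and wells without caspase-3 for full effect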
Luc interf = luminescence interference (SENP counter-screen); shares compounds with SENP7 block; Pre-incubated SENP8/Z-RLRGG-aminoluciferin, luciferase luminescence interference; inhibition, % at 12.5 µM; hit rate 39% among 6,200;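 active = mean inhibition above about 50% when retested at one dose, limit read from the data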;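 also: plate controls were DMSO wells with completed reaction for no effect and substrate without enzyme for full effect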
The depositor's hits bear a star; ? = inconclusive; nt = not tested or not shown. Compounds with a hit are over-represented: about 2.3% of the library has one in this group of screens.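 The calls were made as follows, unless noted: active = mean inhibition above about 50% in the one-dose retest (limit read from the data); inactive = the rest.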

SMILES	SENP8 block-1	SENP6 block	SENP8 block-2	SENP7 block	LGR2 antag	HSP90 refold inh	HSP90 confirm	luciferase ctr	SENP8 conf	SENP6 confirm	SENP7 confirm	Casp3 SENP sel	Luc interf
COc1ccc(NC(=O)N2CCc3ccccc32)cc1	13	95*	86*	96*	-4	19*	37*	23*	93*	93*	99*	94*	91*
C(=N\Nc1nc2ccccc2[nH]1)/c1ccccc1	-99	-21	-14	2	-61	-1	nt	nt	nt	nt	nt	nt	nt
C[C@H](CO)N1C[C@H](C)[C@H](CN(C)S(=O)(=O)c2ccc(F)cc2)OCCCC[C@H](C)Oc2ccc(NS(=O)(=O)c3ccccc3)cc2C1=O	nt	nt	nt	nt	3	nt	nt	nt	nt	nt	nt	nt	nt
C[C@@H]1CCCCO[C@H](CN(C)CC2CCCCC2)[C@H](C)CN([C@H](C)CO)C(=O)c2cc(NC(=O)Nc3cccc4ccccc34)ccc2O1	nt	nt	nt	nt	-6	nt	nt	nt	nt	nt	nt	nt	nt
O=C(Nc1cccc(O)c1)c1noc2c1CCCCC2	-7	96*	92*	95*	17	60*	69*	57*	96*	96*	102*	96*	93*
Cc1ccc2c(c1)sc(=NC(=O)c1cccs1)n2C	-409	93*	95*	100*	96*	28*	84*	80*	29	75*	99*	95*	43
COc1ccc2cc(-c3ccccc3)ncc2c1	-194	95*	92*	98*	?	20*	24*	10*	79*	95*	96*	86*	33
O=C(/C=C/Nc1ccccc1Br)c1ccccn1	-31	97*	96*	100*	nt	87*	98*	94*	2	100*	103*	97*	89*
O=C(/C=C/NNC(=O)c1ccccc1)c1ccc(Br)cc1	18	8	-9	-7	nt	-4	nt	nt	nt	nt	nt	nt	nt
COc1ccc(C(=O)Nn2c(SCC(=O)NCc3ccco3)nc3ccccc3c2=O)cc1	15	13	3	3	nt	56*	65*	65*	nt	nt	nt	nt	nt
CCc1ccc(C(=O)Cn2ccsc2=N)cc1	3	79*	75*	81*	-63	21*	11	-8	58*	54*	84*	66*	74*
NS(=O)(=O)c1c(Sc2ccccc2C(=O)O)ccc2ccccc12	5	94*	-9	52*	-55	23*	20*	-17	-4	0	-4	2	40
Nc1cccc2c1C(=O)N(CCOc1ccccc1F)C2=O	-320	83*	73*	73*	?	30*	51*	45*	79*	80*	95*	79*	83*
CC(C)c1ccc(/C=N/NC(=O)c2ccccn2)cc1	14	86*	79*	80*	75*	28*	69*	63*	71*	84*	98*	89*	38
Oc1ccccc1C1NN=C(c2ccccc2)S1 (stereo not drawn)	-253	86*	61*	95*	36	24*	33*	18*	39	79*	70*	65*	18
CC(C)CC#Cc1cnc2c(c1)C(=O)N([C@H](C)CO)C[C@@H](C)[C@H](CN(C)C(=O)c1ccccc1)O2	nt	nt	nt	nt	-15	nt	nt	nt	nt	nt	nt	nt	nt
